About 83,000 compounds went through this panel and 20% of them were active in at least one assay; those are over-represented in the sample as a whole.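 Results are percent growth after 48 hours of single-concentration exposure. 100 means growth as in untreated cells, lower positive values show inhibition; negative values down to -100 show cell death.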 Activity calls are given as the source filed them. Rule for the calls: active = growth percent below 10; inactive = the rest.

In the assay the test system is HL-60(TB) leukemia. Description: NCI-60 one-dose screen, 48 h (100 = growth as untreated, 0 = no growth, -100 = all killed). Particulars: 10 µM unless noted.
Take `O=C(COc1cccc(/C=C2\Oc3ccccc3C2=O)c1)c1ccc([N+](=O)[O-])cc1`: the growth was 83.7% (inactive).
For the compound `Clc1nc(Cl)c2ncn(CCOCCn3cnc4c(Cl)nc(Cl)nc43)c2n1`, the growth was -70.6% (active).
As for `O=C(COc1ccc(Cl)cc1Cl)Oc1coc(CSc2nc3ccccc3s2)cc1=O`, the growth is 100% (inactive).
As for `O=C(CCc1nc(-c2cccc(Cl)c2)no1)Nc1ccccn1`, the growth is 102% (inactive).
Take `CCOc1cccc2c(NC(C)CCCN(CC)CC)c(C)cnc12` (stereo not given): the growth was 105% (inactive).
As to `FC(F)(F)c1cccc(Oc2ccc(Nc3ncnc4ccc(OCCCN5CCOCC5)cc34)cc2Cl)c1`, the growth is 32.8% (inactive).
Take `CC1CCCCC[N+]12CCCC2` (stereo not given): the growth was 102% (inactive).
Regarding `COc1cc(-c2nn(-c3cccc(NC(=O)CCN4CCN(Cc5ccccc5)CC4)c3)cc2-c2ccncc2)ccc1Cl`, the growth is -5.82% (active).
Then `Cc1ccccc1NC(=O)c1sc2nc3c(cc2c1N)C(=O)CCC3`, with 36% (inactive).
In the case of `O=C1c2cccc3cc([N+](=O)[O-])cc(c23)C(=O)N1CCN1CCCC1`, the growth was -54.1% (active).
Consider `COc1ccc2c(c1)/C(=C\c1c[nH]c3ccc(OC)cc13)C(=O)N2`, for which the growth is 20.8% (inactive).
Next, `O=S(=O)(NCCNc1nccc(-c2c(-c3ccc(F)c(O)c3)nc3sccn23)n1)c1ccccc1`: 71% (inactive); `O=C/C=C/c1ccc([N+](=O)[O-])cc1Cl`: 82.6% (inactive); `CCOC(=O)C1=C(C)NC(=O)NC1c1cccs1` (stereo not given): 60.5% (inactive).
As to `CC(=O)N1N=C(c2ccc(Nc3nc(Nc4ccc(F)cc4)nc(Nc4ccc(Cl)cc4)n3)cc2)CC1c1ccc(Cl)cc1` (stereo not given), the growth is 166% (inactive).
Consider `Nc1ncnc2c1ncn2C1OC(COC(c2ccccc2)(c2ccccc2)c2ccccc2)C(O)C1O` (stereo not given), for which the growth was 8.77% (active).
Consider `CN1/C(=C/C=C/c2n(Cc3ccc4ccccc4c3)c(Cl)c(Cl)[n+]2Cc2ccc3ccccc3c2)Oc2ccccc21`, for which the growth is 98.9% (inactive).
Regarding `Cn1cc(-c2csc(-c3cn(CCCN4CCOCC4)c4ccccc34)n2)c2cccnc21`, the growth was 70.9% (inactive).
As for `CCCCCN(CCCCC)CC(O)c1c(Cl)ccc2ccccc12` (stereo not given), the growth is 87.6% (inactive).
Next, `COc1cc2c(cc1OCCCOC1=C=C=C(c3ccc4c(c3)c3cc(-c5ccc(OCCCOc6cc7c(cc6OC)C(=O)N6CCC[C@H]6C=N7)cc5)ccc3n4S(=O)(=O)c3ccc(C)cc3)C=C1)N=C[C@@H]1CCCN1C2=O`: 10.5% (inactive); `O=C(/C=C/c1cccnc1)/C=C/c1cccnc1`: -43.4% (active); `CCOC(=O)C1=C(C)NC(SCc2nnc(-c3ccc(Cl)cc3)o2)=NC1c1ccc(Br)cc1` (stereo not given): 22.5% (inactive).
For `CCOc1ccccc1C(=O)OCC(=O)Nc1cccc(S(=O)(=O)N(C)C)c1`, the growth is 86.2% (inactive).
As for `NC(=O)c1ccc(C2C3=C(CCCC3=O)OC3=C2C(=O)c2ccccc2C3=O)cc1` (stereo not given), the growth was -30.4% (active).
As for `NS(=O)(=O)c1ccc(C(=O)NN2C(=O)c3ccccc3C2=O)cc1`, the growth was 103% (inactive).
Then `O=C(N/N=C/c1ccncc1)c1ccccc1Nc1cccc(C(F)(F)F)c1`, with 77.7% (inactive); and `O=C1NC(=O)/C(=C/c2ccc3nccc(-c4ccncc4)c3c2)S1`, with -32.1% (active).
As to `COc1ccc(/C=C2\N=C(c3ccccc3)N(c3cc(OC)c(OC)cc3C(=O)N3N=C(C)CC3=O)C2=O)cc1`, the growth was 107% (inactive).
Consider `Cc1cc(N=C2C=CC(=[N+](C)C)C=C2)c(N)cc1N`, for which the growth is 122% (inactive).
For the compound `Cc1cccc(CN(Nc2ccccc2)c2ccccc2)n1`, the growth is 91.9% (inactive).
Turning to `COc1ccc(-c2cnoc2-c2cc(OC)c3c(c2)OCCO3)cc1`, the growth was -27.4% (active).
Consider `CN1CCC(CNc2ccc3ncc(-c4cccc(OC(F)(F)F)c4)n3n2)CC1`, for which the growth was -37.1% (active).
For `Nc1ccc2cc(Br)c3ccccc3c2c1`, the growth was 45.6% (inactive).
Next, `COCCOC(=O)NC(=O)Nc1ccc(C(=O)c2ccc(Cl)cc2)cc1`: -13.3% (active); `COc1ccccc1N1CCN(C(=O)c2ccc3nc(NC(=O)c4ccc(NCCc5ccccc5)c([N+](=O)[O-])c4)sc3c2)CC1`: 94.3% (inactive).
Regarding `Brc1ccc2c(c1)-c1ccccc1C1=NCCN12`, the growth was 18.2% (inactive).
For `N#CN1CCC[C@H]1C(=O)N1CCc2c(-c3[nH]nc4ncccc34)cccc21`, the growth is -30.7% (active).
As for `CC(=O)N[C@@H](CNC(=O)c1cc(NC(=O)c2cc(NC(=O)c3cc(NC(=O)c4nccn4C)cn3C)cn2C)cn1C)CC(=O)Nc1cn(C)c(C(=O)Nc2cc(C(=O)Nc3cc(C(=O)Nc4cc(C(=O)NCCCN(C)CCCNC(=O)c5cccc(C(=O)O)c5)n(C)c4)n(C)c3)n(C)c2)n1`, the growth was 109% (inactive).
With `CC(O)COc1ccc(-c2ccccc2)cc1` (stereo not given), the growth is 102% (inactive).
Turning to `C[Si](C)(C)Cc1ccccc1`, the growth is 125% (inactive).

For the origin of these results see PubChem BioAssay (NCI).
